# The source made the active and inactive calls. The calls were made as follows: active = hit-call score of the fitted dose curve at least 0.9, where 1 is the maximum; inactive = score below 0.9.
# Assay: CCTE_Harrill_HTTr_Apoptosis_MCF7: CCTE's 6-hour Apoptosis Assessment for the High-Throughput Transcriptomics (HTTr) Platform, in MCF-7 cells cultured in DMEM + 10% fetal bovine serum, Harrill Lab (AID 2284011)
# Source text: This is a cell-based assay that evaluates apoptosis using high content imaging to evaluate activation of caspase-3/7 using the CellEvent Caspase 3/7 Green detection reagent in 384-well format.One of seven assay components measured from the CCTE_Harrill_HTTr_Apoptosis assay. This was part of a full screening experiment. This is a cell-based assay that evaluates apoptosis in MCF-7 cells cultured in DMEM + 10% fetal bovine serum. High content imaging is used to evaluate activation of caspase-3/7 using the CellEvent Caspase 3/7 Green detection reagent. Measurements are taken at 6 hours after chemical dosing in 384-well format.The assay component endpoint CCTE_Harrill_HTTr_Apoptosis_MCF7 was analyzed with bidirectional fitting relation to DMSO as the negative control and baseline of activity. Using a type of viability reporter, gain-of-signal activity can be used to evaluate activation of caspase-3/7 using the CellEvent Caspase 3/7 Green detection reagent to understand changes in apoptosis. To generalize the intended target to other relatable targets, this assay endpoint is annotated to cell cycle, where the subfamily is apoptosis.
# Chemicals were tested in MCF7 cells in an eight point dilution series with a six hour exposure duration.
row,Compound,outcome
1,Cc1ccc(O)c(C)c1,inactive
2,CN(C)c1nc(=O)n(C2CCCCC2)c(=O)n1C,inactive
3,C=CC(=O)NCNC(=O)C=C,inactive
4,ClC1=C(Cl)[C@]2(Cl)[C@@H]3[C@@H](Cl)[C@H]4O[C@H]4[C@@H]3C1(Cl)C2(Cl)Cl,inactive
5,Sc1ccccc1,inactive
6,O=NN(c1ccccc1)c1ccccc1,inactive
7,Cc1cc(-c2ccc(N)c(C)c2)ccc1N,inactive
8,CC1=C2C[C@H]3[C@@H](CC=C4C[C@@H](O)CC[C@@]43C)[C@@H]2CC[C@]12O[C@@H]1C[C@H](C)CN[C@H]1[C@H]2C,inactive
9,Nn1cnnc1,inactive
10,ClC1=C(Cl)[C@]2(Cl)[C@@H]3[C@@H]4C[C@@H]([C@H]5O[C@@H]45)[C@@H]3[C@@]1(Cl)C2(Cl)Cl,inactive
11,O=C(O)C(F)(F)C(F)(F)C(F)(F)C(F)(F)C(F)(F)C(F)(F)C(F)(F)C(F)(F)C(F)(F)F,inactive
12,NS(=O)(=O)C(F)(F)C(F)(F)C(F)(F)C(F)(F)C(F)(F)C(F)(F)C(F)(F)C(F)(F)F,inactive
13,CN(C)CCO,inactive
14,c1ccc(-c2ccccc2)cc1,inactive
15,C1CC2OC2CC1C1CO1 (stereo not given),inactive
16,CCCCCCOC(=O)c1ccccc1C(=O)OCCCCCC,inactive
17,O=S(=O)(O)C(F)(F)C(F)(F)C(F)(F)C(F)(F)C(F)(F)C(F)(F)F,inactive
18,Cc1cc2c3c(c1)C(c1ccccc1)=N[C@@H](NC(=O)c1ccncc1)C(=O)N3CC2,inactive
19,Clc1ccc(C(c2ccccc2Cl)C(Cl)(Cl)Cl)cc1 (stereo not given),inactive
20,Clc1ccc(Cl)cc1,inactive

row,Compound,outcome
1,CCNc1nc(NC(C)C)nc(SC)n1,inactive
2,O=C(NC(=O)c1cc(F)c(F)cc1Cl)Nc1cc(F)ccc1N1CCC(C(=O)O)CC1,inactive
3,CCC(C)(CC)c1cc(NC(=O)c2c(OC)cccc2OC)on1,inactive
4,CCCN(CCC)N=O,inactive
5,ClC1=C(Cl)[C@]2(Cl)[C@@H]3[C@H]4C[C@H]([C@@H]5O[C@H]45)[C@@H]3[C@@]1(Cl)C2(Cl)Cl,inactive
6,CC(C)(c1ccccc1)c1ccc(O)cc1,inactive
7,CO/C=C(/C(=O)OC)c1ccccc1COc1cccc(C(F)(F)F)n1,inactive
8,Oc1ccc(Cl)cc1Cl,inactive
9,COc1ccc(O)c(C(C)(C)C)c1,inactive
10,O=S(=O)(O)C(F)(F)C(F)(F)C(F)(F)C(F)(F)F,inactive
11,CCC(=O)O[C@H]1CC[C@H]2[C@@H]3CCC4=CC(=O)CC[C@]4(C)[C@H]3CC[C@]12C,inactive
12,O=C(NC(=O)c1c(F)cccc1F)Nc1cc(Cl)c(OC(F)(F)C(F)F)c(Cl)c1,inactive
13,CCCCCCCCCc1ccc(O)cc1,inactive
14,Cc1cccc([N+](=O)[O-])c1,inactive
15,c1cc2ccc3cccc4ccc(c1)c2c34,inactive
16,CCOP(=S)(OCC)SCSC(C)(C)C,inactive
17,CCC(C)(c1ccc(O)cc1)c1ccc(O)cc1,inactive
18,N#Cc1ccc(N(CC(N)=O)CC(F)(F)F)cc1C(F)(F)F,inactive
19,CC(C)(O)C(=O)Nc1ccc([N+](=O)[O-])c(C(F)(F)F)c1,inactive
20,Clc1ccc(C(Cl)(Cl)Cl)cc1,inactive

# Source: PubChem BioAssay (EPA / NIEHS)
